About 3,100 (0.97%) of roughly 320,000 compounds were called active.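 How the source made its calls: active means mean replicate inhibition of at least 70% and a set share of replicates each scoring 70 or more; inconclusive means meets just one of the two criteria; inactive means fails both criteria.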 The list comes from a sample in which actives are over-represented; it also holds similar structures and randomly drawn compounds.
Each compound was assayed against Scavenger receptor class B member 1 (Mus musculus) (UniProt Q61009) (assay: mouse SR-BI DiI-HDL uptake blockers – ldlA[mSR-BI] cells, fluorescence, single point, primary screen (AID 488896;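 further: 0% = median of neutral control wells and 100% = median of positive control wells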)). Conditions: ldlA[mSR-BI] CHO cells, 3 h, at 12.5 µM, hits give high values.
Chain of Scavenger receptor class B member 1 (Mus musculus) (Q61009 whole entry, looked up): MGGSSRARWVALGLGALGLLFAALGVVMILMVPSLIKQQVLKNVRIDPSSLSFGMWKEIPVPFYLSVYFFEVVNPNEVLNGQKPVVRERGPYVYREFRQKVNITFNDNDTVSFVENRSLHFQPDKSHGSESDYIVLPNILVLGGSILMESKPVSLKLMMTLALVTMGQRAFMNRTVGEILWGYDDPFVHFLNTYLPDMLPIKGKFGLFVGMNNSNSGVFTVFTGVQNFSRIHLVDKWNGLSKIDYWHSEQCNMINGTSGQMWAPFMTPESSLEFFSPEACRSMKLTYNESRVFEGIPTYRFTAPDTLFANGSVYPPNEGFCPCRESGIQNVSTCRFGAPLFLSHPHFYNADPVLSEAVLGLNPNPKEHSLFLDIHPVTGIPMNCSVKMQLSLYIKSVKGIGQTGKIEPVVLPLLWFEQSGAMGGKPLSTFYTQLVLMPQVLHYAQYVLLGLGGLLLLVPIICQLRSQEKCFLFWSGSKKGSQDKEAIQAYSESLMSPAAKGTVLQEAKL
`COC(=O)CC(CC(=O)OC)n1cccc1` was tested, and the inhibition was -7.62% (inactive). For `C/C(CC(=O)NC(C)c1ccccc1)=N\NC(N)=S` (stereo unspecified), the inhibition was 86.3% (active). For `CC1(C)Cc2cccc(OCC(=O)N3CCN(c4ccc([N+](=O)[O-])cc4)CC3)c2O1`, the inhibition was 71.3% (active). With `COc1ccc2c(c1)c(=Cc1ccc(N(C)C)cc1)c1cc(-c3ccccc3)[n+](C)n12` the inhibition was -63.4% (inactive). For `COc1ccc(-c2csc(Cc3nc(O)cs3)n2)cc1`, the inhibition was 56.2% (inactive). In the case of `Oc1[nH]c2ccccc2c1N=Nc1c(F)c(F)c(F)c(F)c1F`, the inhibition is reported as 15.7% (inactive). In the case of `O=c1[nH]c(=S)[nH]c(O)c1/C=C1\C=Nc2ccccc21`, the inhibition is reported as -12.1% (inactive). With `CC(C)(C)C(=O)OCc1nc(-c2ccc(O)c(O)c2)cs1` the inhibition was -7.58% (inactive). `COc1ccc(CCN2CC(C(=O)OCC(=O)NCc3ccccc3Cl)CC2=O)cc1OC` (stereo unspecified) was tested, and the inhibition was -1.72% (inactive). For `O=C(Nc1ccccc1)Oc1cccc2cccnc12`, the inhibition was -13.2% (inactive). With `COc1ccc(CC(=O)Nc2nc(-c3ccc(F)c(F)c3)cs2)cc1OC` the inhibition was 29.1% (inactive). In the case of `COc1cccc(CC(=NO)c2cccc(OC)c2)c1`, the inhibition is reported as 2.96% (inactive). In the case of `CCOc1ccc(NC(=O)N2CCN(CC)CC2)cc1`, the inhibition is reported as -5.71% (inactive). In the case of `CCOc1ccc(N/C=C/C(=O)c2cc(OC)c(OC)c(OC)c2)cc1`, the inhibition is reported as 78.7% (active). With `Cc1csc(NC(=O)Nc2ccccc2[N+](=O)[O-])n1` the inhibition was 2.45% (inactive). For `COc1ccc(CCN(C(=O)COc2ccccc2)c2nc(-c3ccccc3)cs2)cc1OC`, the inhibition was 24.1% (inactive). With `COc1cc(/C=N/NC(=O)Cc2ccccc2)cc(OC)c1OC` the inhibition was 3.39% (inactive). With `COc1cc(/C=C/C2=CC(C)(C)NC(=S)N2)cc(OC)c1OC` the inhibition was 26.3% (inactive). With `O=C(NNC(=O)c1ccc2ccccc2c1)c1ccc(Cl)cc1` the inhibition was -17.1% (inactive). In the case of `O=C(O)C(=Cc1ccccc1[N+](=O)[O-])c1ccccc1`, the inhibition is reported as 0.653% (inactive). In the case of `COc1ccc(-c2nc3n(c2Br)CCC3)cc1`, the inhibition is reported as 4.81% (inactive). With `CC/C(=C\c1ccc(Cl)cc1)c1ccncc1` the inhibition was 29.1% (inactive). `CC(C)c1cc(N=O)cc(C(C)C)c1O` was tested, and the inhibition was -19.1% (inactive). `COc1ccc(-n2c(SCC(=O)NCc3cccs3)nnc2-c2ccoc2C)cc1` was tested, and the inhibition was -3.66% (inactive). In the case of `O=C(NCc1ccco1)c1ccc(Cn2c(=O)c3sccc3n(Cc3ccc(F)cc3)c2=O)cc1`, the inhibition is reported as 28.8% (inactive). In the case of `COc1ccc(C(=O)Cn2nnc(-c3ccc(N4CCOCC4)cc3)n2)cc1OC`, the inhibition is reported as 33% (inactive). With `CCOc1ccc2nc(NC(=O)c3cc([N+](=O)[O-])ccc3N3CCOCC3)sc2c1` the inhibition was 78.1% (active). In the case of `Cc1ccc(S(=O)(=O)n2oc(=O)c(C3CCCCC3)c2N)cc1`, the inhibition is reported as -8.19% (inactive). For `COC(=O)Cc1c(-c2[nH]c3ccccc3c2CC(=O)OC)[nH]c2ccccc12`, the inhibition was 37.9% (inactive). In the case of `O=C(Nc1ccc(NC(=O)c2ccc3c(c2)OCO3)cc1)c1cccc(Cl)c1`, the inhibition is reported as -14.8% (inactive). For `C(=N/Nc1cc(N2CCOCC2)nc(N2CCOCC2)n1)/c1ccccc1`, the inhibition was 76% (active). With `CCN(CC)CCCC(C)n1c2nc(=O)[nH]c(=O)c-2nc2cc(Cl)ccc21` (stereo unspecified) the inhibition was 9.9% (inactive). `COC(=O)c1cnc(Nc2cc(C)ccc2OC)c2ccccc12` was tested, and the inhibition was 11.3% (inactive). For `CC(C)(C)OC(=O)NNc1c2ccccc2nc2ccccc12`, the inhibition was 23.2% (inactive). For `Cc1nc2ccc(NC(=O)c3cccc(S(=O)(=O)N4CCOCC4)c3)cc2s1`, the inhibition was 72.3% (active). In the case of `CCOc1cc(N2CCOCC2)c(OCC)cc1NC(=O)COc1cccc(Cl)c1`, the inhibition is reported as 74.8% (active). `O=C(O)C(c1cccs1)C1(O)CCCCC1` (stereo unspecified) was tested, and the inhibition was -15.2% (inactive). For `c1ccc(-c2nnc(N3CCOCC3)c3ccccc23)cc1`, the inhibition was 27.8% (inactive). For `Cc1ccc(Nc2nc(N3CCOCC3)nc(N3CCOCC3)n2)cc1Cl`, the inhibition was 55% (inactive). With `COc1ccc(CCNC(=O)c2ccc(NC(=O)CC3SC(N4CCCCC4)=NC3=O)cc2)cc1OC` (stereo unspecified) the inhibition was 66.6% (inactive). With `CCOc1cc(N2CCOCC2)c(OCC)cc1NC(=O)c1ccc(C)s1` the inhibition was 37% (inactive). In the case of `O=C(c1cc(-c2ccc(Cl)s2)nc2ccccc12)N1CCOCC1`, the inhibition is reported as 19.5% (inactive). `Cc1ccc(NC(=O)c2ccc(Cl)nc2)cc1S(=O)(=O)N1CCOCC1` was tested, and the inhibition was 74.1% (active). `O=C(NNc1c2ccccc2nc2ccccc12)c1cc2ccccc2cc1O` was tested, and the inhibition was 117% (active). With `CN(C)C(=S)N=c1ssc(=S)n1Cc1ccco1` the inhibition was 0.753% (inactive). `NNC(=O)c1ccc(Cl)cc1Cl` was tested, and the inhibition was -14.8% (inactive). In the case of `CC(C)=C(NC(=O)c1ccccc1)C(=O)N/N=C(\C)c1ccccc1O`, the inhibition is reported as -7.68% (inactive). `CSCCC(NS(=O)(=O)c1ccc(C)cc1)C(=O)N(C)CC(=O)Nc1ccccc1Br` (stereo unspecified) was tested, and the inhibition was 16.3% (inactive). `CC(C)(C)C(=O)Nc1ccc(C(=O)N/N=C/c2ccccc2OC(=O)c2ccc(Cl)cc2Cl)cc1` was tested, and the inhibition was 94.1% (active). With `Cc1ccccc1N/N=C/c1ccc(N2CCOCC2)cc1` the inhibition was 15.9% (inactive). With `Cc1c(NS(=O)(=O)c2cccc(C(=O)Nc3ccc(SC(F)F)cc3)c2)c(=O)n(-c2ccccc2)n1C` the inhibition was 10.9% (inactive). For `O=C(N/N=C/c1cccnc1)c1cc2ccccc2cc1O`, the inhibition was 25.7% (inactive). `COc1cccc(/C=N/Nc2cc(C)nc(-c3ccccc3O)n2)c1O` was tested, and the inhibition was 84.7% (active). `O=S1(=O)CSCS(=O)(=O)C1` was tested, and the inhibition was -19.5% (inactive). For `CC(=O)N1CCN(C(=O)Nc2cccc(C(F)(F)F)c2)CC1`, the inhibition was -9.59% (inactive). For `C/C(=N\NC(=O)c1ccc(NS(=O)(=O)c2cccs2)cc1)c1ccc2ccccc2c1`, the inhibition was 75.7% (active). In the case of `CCn1c2ccccc2c2cc(NC(=O)COC(=O)c3ccccc3Br)ccc21`, the inhibition is reported as -7.34% (inactive). For `CN(C)S(=O)(=O)Oc1ccccc1C(=O)Nc1ccccc1Cl`, the inhibition was 79.9% (active). For `c1ccc(C(=NNc2nc3ccccc3s2)c2ccccn2)cc1`, the inhibition was 40.5% (inactive). `COc1ccc(C(CNC(=O)c2cccc(S(=O)(=O)Nc3ccc(Br)cc3)c2)N(C)C)cc1` (stereo unspecified) was tested, and the inhibition was -24.3% (inactive). For `COC[C@@H]1NS(=O)(=O)c2ccc(Br)cc2O[C@H]1c1ccccc1`, the inhibition was 5.43% (inactive). `COc1ccc(N=C2C=CC(=O)O2)cc1` was tested, and the inhibition was -24.8% (inactive). With `O=C(CC1SC(N2CCOCC2)=NC1=O)Nc1ccccc1F` (stereo unspecified) the inhibition was -4.16% (inactive). For `COC(=O)C1=CN(C)C=C(C(=O)OC)C1c1ccc(Cl)cc1Cl`, the inhibition was -0.162% (inactive). In the case of `COc1cc(CN2CCC(C(N)=O)CC2)ccc1OCc1ccccc1`, the inhibition is reported as -14.9% (inactive). `CC(=O)OCC1(O)CC23CCC4c5ccoc5CCC4(C)C2CCC1C3` (stereo unspecified) was tested, and the inhibition was 30.4% (inactive). `Cc1ccc(C(=O)O)cc1NC(=O)c1ccc(Cn2nc(C)c(Cl)c2C)o1` was tested, and the inhibition was 4.04% (inactive). With `CCCN(C(=O)COC(=O)CNS(=O)(=O)c1ccc(NC(C)=O)cc1)C1CCS(=O)(=O)C1` (stereo unspecified) the inhibition was -1.04% (inactive). `Cc1ccc(C)c(N2CCN(C(=O)Cn3ncn4cccc4c3=O)CC2)c1` was tested, and the inhibition was 10.1% (inactive). For `O=C(NNC(=O)c1ccccc1O)c1ccccc1O`, the inhibition was 124% (active). For `Cc1ccc(S(=O)(=O)N2CCN(C(=O)COC(=O)/C=C/c3cccc(Cl)c3)CC2)c(C)c1`, the inhibition was -11.6% (inactive). With `CCOc1ccc(Nc2nc(Cl)nc(N3CCN(c4ccc(OC)cc4)CC3)n2)cc1` the inhibition was 73.8% (active). In the case of `COc1cc(OC)c(C(=O)Nc2ccccc2-c2ccccc2)cc1OC`, the inhibition is reported as 20.8% (inactive). `Cc1ccc(NS(=O)(=O)c2ccc(C)c(NC(=O)COc3ccc4ccccc4c3)c2)c(C)c1` was tested, and the inhibition was 78.5% (active). `c1ccc(CCc2ccccn2)cc1` was tested, and the inhibition was -7.77% (inactive). In the case of `COc1ccc(-c2nn(-c3ccccc3)cc2/C=N/Nc2ccccn2)cc1OC`, the inhibition is reported as 50.1% (inactive). For `O=C1OC(Oc2ccc(Br)cc2)(c2ccccc2)c2ccccc21` (stereo unspecified), the inhibition was 0.981% (inactive). For `O=C(Nc1c(Br)cc2c(c1Br)Cc1ccccc1-2)C(F)(F)F`, the inhibition was 23.8% (inactive). `Cn1nc(-c2ccc(Cl)cc2)c2cc(C(=O)NCc3ccco3)sc21` was tested, and the inhibition was 90.1% (active). For `O=C(Nc1cccc(Br)c1)C1CC(=O)N(C2CCCC2)C1` (stereo unspecified), the inhibition was -9.43% (inactive). For `COc1ccc(OC)c(NC(=O)CC(Cc2ccccc2OC)C(=O)O)c1` (stereo unspecified), the inhibition was -10.9% (inactive). In the case of `COc1cccc2c1C(=O)c1c(O)c3c(c(O)c1C2=O)CC(O)(C(C)=NNC(=O)c1ccc(Cl)c(Cl)c1)CC3OC1CC(N)C(O)C(C)O1` (stereo unspecified), the inhibition is reported as 33.2% (inactive). `Cc1ccc(OCC(=O)NC(C)c2ccccc2)cc1C` (stereo unspecified) was tested, and the inhibition was 0.888% (inactive). `CCn1c2ccccc2c2cc(NC(=O)COC(=O)c3cc(S(=O)(=O)N4CCCCC4)ccc3Cl)ccc21` was tested, and the inhibition was 77.1% (active). In the case of `CCOC(=O)c1ccc(NC(=S)N2CCCC2)cc1`, the inhibition is reported as -10.4% (inactive). `Cc1nc(Nc2ccccc2C)c2cnn(C)c2n1` was tested, and the inhibition was -3.29% (inactive). With `O=[N+]([O-])c1ccc(C=NN=Cc2ccc([N+](=O)[O-])cc2)cc1` the inhibition was 27% (inactive). For `CN(C(=O)c1cccc(NC(=O)Cc2cccc(NC(=O)C3CCCN(C(=O)C4CC4)C3)c2)c1)C1CCC1` (stereo unspecified), the inhibition was 31.6% (inactive). `COc1ccc(Nc2nc(-c3cccnc3)nc3ccccc23)cn1` was tested, and the inhibition was 31.9% (inactive). `O=C(Nc1ccc(S(=O)(=O)N2CCOCC2)cc1)C1CCN(S(=O)(=O)c2ccc(Cl)cc2)CC1` was tested, and the inhibition was -8.47% (inactive). In the case of `CN(O)C(=S)c1ccccc1`, the inhibition is reported as -24.5% (inactive).
